# Bioassay records from PubChem.
# The full list was thinned out, with hits kept by preference.
# ST2 inh = blocks human ST2 binding to IL-33 | Q01638 | 78,000 compounds, 2.3% hits | AlphaLISA ST2-Fc/biotin-IL-33 interaction, 1 h | inhibition, % for hits at 17 µM; in the data active means inhibition above about 30%
# Target sequence (Q01638 whole entry, looked up): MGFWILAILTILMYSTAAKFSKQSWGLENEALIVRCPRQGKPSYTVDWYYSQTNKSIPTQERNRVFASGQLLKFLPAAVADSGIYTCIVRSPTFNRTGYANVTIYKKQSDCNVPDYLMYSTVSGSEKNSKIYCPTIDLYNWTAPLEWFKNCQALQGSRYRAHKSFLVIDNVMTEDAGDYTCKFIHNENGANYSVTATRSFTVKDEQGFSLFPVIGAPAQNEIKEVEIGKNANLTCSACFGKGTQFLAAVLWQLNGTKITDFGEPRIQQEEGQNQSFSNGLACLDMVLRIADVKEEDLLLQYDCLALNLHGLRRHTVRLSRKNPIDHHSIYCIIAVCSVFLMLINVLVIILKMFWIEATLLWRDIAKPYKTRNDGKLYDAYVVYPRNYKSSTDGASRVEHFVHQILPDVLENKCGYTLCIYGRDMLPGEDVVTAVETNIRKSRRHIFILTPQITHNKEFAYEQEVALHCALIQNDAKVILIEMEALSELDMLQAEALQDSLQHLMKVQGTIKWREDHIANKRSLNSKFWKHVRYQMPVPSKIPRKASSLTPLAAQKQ
# Active calls of the source: *; i = inactive.
SMILES,ST2 inh
O=C(CSc1c2c(nc3cc(Cl)ccc13)CCCC2)NCCC1=CCCCC1,i
COCCN1CCC(CN2CCC3(CCOCC3)CC2)CC1,i
O=C(c1ccc([N+](=O)[O-])cc1)N1CCSC1c1cccc(Cl)c1 (stereo not drawn),i
COc1cc(/C=C2\C(=O)N(c3ccccc3)N=C2C)ccc1OCc1ccc(F)cc1,i
COc1ccccc1-c1cccc(C(=O)NC(C)Cc2ccccn2)c1 (stereo not drawn),i
O=S(=O)(Nc1ccc(-c2cn3ccccc3n2)cc1)c1ccc(Br)cc1,i
COc1ccc(NC(=O)Cn2c(=O)n(-c3ccc(C)c(F)c3)c(=O)c3sccc32)cc1Cl,i
[O-][n+]1onc2c1CCc1c-2nc(-c2ccccc2F)n1O,i
COc1ccc(NC(=O)N2CCN(C)CC2)cc1,i
COc1cc(-c2ccc(NC(=O)c3ccco3)c(OC)c2)ccc1NC(=O)c1ccco1,31%*
CC(C)N=C(NS(=O)(=O)c1cccs1)c1ccccc1,i
CCN(CC)c1ccc(C=C2C(=O)OC(C)(C(C)(C)C)OC2=O)cc1 (stereo not drawn),43%*
CC(C)(C)c1ccc(C(=O)Nc2sc3c(c2C(N)=O)CCCC3)cc1,i
COc1cc(CN2CCN(c3ccc([N+](=O)[O-])cc3)CC2)ccc1O,i
Cc1ccc(NC(=O)c2cnc3scc(C)n3c2=O)cc1F,i
CCN1CCN(CCCNC(=O)c2cccn2-c2nnc(N3CCCCC3)s2)CC1,i
CC(=O)N1c2ccc(N=Cc3cc(Br)cc(Br)c3O)cc2CC1C (stereo not drawn),i
CN(C(=O)Cn1c(=O)n(-c2ccc(F)cc2F)c(=O)c2sccc21)c1ccccc1,47%*
O=C(Nc1cc(Cl)cc(Cl)c1)c1ccccc1Cl,i
CCCCN(Cc1ccccc1)S(=O)(=O)c1ccc2c(c1)CCN2C(=O)C1CC1,i
Cc1cc(-n2cccn2)ccc1CN1CCn2nc(C(=O)N3CCCC3)cc2C1,i
COc1ccc(/C=C2\SC(N3CCCC3)=NC2=O)cc1,i
CC1CC(Nc2ccccc2)c2ccccc2N1C(=O)c1ccc([N+](=O)[O-])cc1 (stereo not drawn),i
CCC1(CC)OC(c2cccn2-c2ccc([N+](=O)[O-])cc2)Nc2ccccc21 (stereo not drawn),54%*
O=C1CC(c2cccs2)CC2=C1C(c1ccccc1F)Nc1ccccc1N2 (stereo not drawn),i
SMILES,ST2 inh
CCc1c(C(=O)N2CCC3(CCCN(CCOC)C3=O)C2)[nH]c2ccccc12 (stereo not drawn),i
COC(=O)c1c(NC(=O)COc2cccc(Br)c2)sc(C)c1C,i
CCC1CN(C(=O)c2ccnc(C(C)C)n2)CCC(=O)N1Cc1ccccc1 (stereo not drawn),i
Cc1ccc(C(=O)Cn2c(C)csc2=Nc2ccccc2)cc1,41%*
O=C(CCS(=O)(=O)c1cccs1)Nc1ccc(C(=O)NCc2ccco2)cc1,i
CN(C)c1ccc(/C=C2\N=C(c3ccccc3Br)OC2=O)cc1,41%*
c1ccc(N=c2scc(-c3ccccc3)n2Cc2cccnc2)cc1,41%*
O=C1OC(c2ccc(Oc3ccccc3)cc2)=C/C1=C\c1ccco1,54%*
COc1nc2c(cc1C(=O)N1Cc3cnc(CC(C)C)nc3C1)CCC2,i
CC(C)c1ccc(NC(=O)c2ccc(Cl)cc2[N+](=O)[O-])cc1,i
Cc1ccc(-c2noc([C@@H]3C[C@H](NS(=O)(=O)c4ccc(C)cc4)CN3C)n2)cc1,i
COc1cc2c(cc1OC)C(C(=O)Nc1ccccn1)C(c1cccs1)N(C)C2=O (stereo not drawn),i
CCOc1ccccc1NC(=O)c1c(-c2ccccc2Cl)noc1C,i
O=C1N=C(N2CCOCC2)S/C1=C/c1ccc(Cl)cc1,i
COc1cc([N+](=O)[O-])ccc1N,i
CC1=NC(Nc2nc(C)c3ccccc3n2)=NC(C)(C)C1,36%*
Cc1ccc(Nc2nc(-c3ccc(O)c(O)c3)cs2)nc1,42%*
CCOc1ccc(/C=C2\N=C(c3cccc([N+](=O)[O-])c3)OC2=O)cc1,i
CCOC(=O)c1c(NC(=O)c2sc3ccccc3c2Cl)sc2c1CCN(C)C2,38%*
C[C@@H]1C(=O)O[C@H]2[C@H]1CC[C@@]1(C)Cc3sc(Nc4cccnc4)nc3[C@@H](C)[C@H]21,36%*
COc1cc(/C=C2\SC(c3ccc(C)cc3)=NC2=O)ccc1O,62%*
Cc1ccc(C(=O)Nc2nc3ccc4nc(C)sc4c3s2)cc1,i
CC(C)CN1C[C@@H](C)[C@](O)(c2ccccc2)C[C@@H]1C,i
Clc1ccc(CN2CCc3ccccc3C2)cc1Cl,i
CC1CN(Cc2cc(O)c(CN3CC(C)OC(C)C3)cc2O)CC(C)O1 (stereo not drawn),i
SMILES,ST2 inh
COCCNC(=O)c1cc2cc3ccc(Cl)cc3nc2o1,i
Cc1sc2nc3c(C(=O)N4CCN(c5ccc(Cl)cc5)CC4)cccn3c(=O)c2c1C,i
Cc1cccc(-c2nc(S(=O)(=O)c3ccccc3)c(N3CCOCC3)o2)c1,i
Cc1cccc(CN2CCN(C(=O)c3cn4ccsc4n3)C(C)C2=O)c1 (stereo not drawn),i
CCN(CC)c1ccc(CNc2ccc3c(c2)ncn3C(C)(C)C)cc1,40%*
CC(=O)Nc1ccc(/C=C2/OC(=O)c3c2cc(C)[nH]c3=O)cc1,46%*
C=C1C(=O)OC2/C=C(\COC(C)=O)CC/C=C(/C=O)CC(OC(=O)C(C)CC)C12 (stereo not drawn),i
O=C(c1ccccc1-c1ncc[nH]1)N1CCC2(CC1)C(=O)Nc1ccccc12,i
CC(C)Oc1cccc(C(=O)C2CCCN(Cc3c[nH]c(=O)[nH]c3=O)C2)c1 (stereo not drawn),i
O=S(=O)(O)c1ccc(Nc2ccccc2)cc1,i
CCC(CC)C(=O)Nc1cccc(OCc2cc(=O)n3ccc(C)cc3n2)c1,i
Cn1c(=O)c2c(nc(NC3CCCCC3)n2Cc2ccccc2Cl)n(C)c1=O,i
CCC(Sc1nnc(-c2cccc(N)c2)n1C)C(=O)Nc1ccc(Br)cc1 (stereo not drawn),i
CCOC(=O)c1c(N)n(-c2ccc(OCC)cc2)c2nc3ccccc3nc12,i
O=C(NCc1ccccc1)c1ccc2nc3ccc(Cl)cc3c(=O)n2c1,i
O=C(Nc1nnc(C(c2ccccc2)c2ccccc2)s1)c1cccs1,i
Cc1cc(Nc2ccccc2)nc(Nc2ccc(NC(=O)c3ccc(F)cc3)cc2)n1,i
O=C(CCc1nc(-c2ccccc2F)no1)Nc1ccc(F)cc1Cl,i
CCc1ccccc1NC(=O)CN1CCCN(Cc2cccc(F)c2)S1(=O)=O,i
CCN(CCN(C)C)c1ncnc2c1cnn2-c1ccc(Cl)cc1,i
O=[N+]([O-])c1ccc(NS(=O)(=O)c2ccc(F)cc2)cc1,i
COc1ccc(N=Cc2c(O)n(-c3ccccc3OC)c(=O)c3ccccc23)c(OC)c1,31%*
O=C(CNS(=O)(=O)c1cccs1)Nc1ccc(Br)cc1,i
N=c1oc2ccc([N+](=O)[O-])cc2cc1C(=O)Nc1ccccc1Cl,i
O=C(c1cccc(Br)c1)N1CCOCC1,i
CCOC(=O)N1CCN(Cc2cnc(S(C)(=O)=O)n2CC2CCCO2)CC1 (stereo not drawn),i
